# Source: the supplement of paper PMC3545927
# Some of the results follow. No count for the full screen is at hand.
# Molecular target: furin, P09958
# Assay: furin cleavage Z-score vs untreated control; higher = more cleavage, active = 3.5 or more, inactive = 1 or less, 8 variable residues between constant flanks
# In short: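 Magnetic beads held 8-mer peptides by the N-terminus, each fused to a cDNA oligonucleotide, and purified furin was added for 7.5, 15 or 30 min. Released DNA was sequenced after PCR adapter tagging. The cleavage Z-score is the log count relative to furin-free reactions, lowess-adjusted and divided by median absolute deviation.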
# 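Note: purified furin at 1:10 enzyme:substrate in 50 mM HEPES pH 7.5.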
# Chain of furin, P09958 (P09958 whole entry): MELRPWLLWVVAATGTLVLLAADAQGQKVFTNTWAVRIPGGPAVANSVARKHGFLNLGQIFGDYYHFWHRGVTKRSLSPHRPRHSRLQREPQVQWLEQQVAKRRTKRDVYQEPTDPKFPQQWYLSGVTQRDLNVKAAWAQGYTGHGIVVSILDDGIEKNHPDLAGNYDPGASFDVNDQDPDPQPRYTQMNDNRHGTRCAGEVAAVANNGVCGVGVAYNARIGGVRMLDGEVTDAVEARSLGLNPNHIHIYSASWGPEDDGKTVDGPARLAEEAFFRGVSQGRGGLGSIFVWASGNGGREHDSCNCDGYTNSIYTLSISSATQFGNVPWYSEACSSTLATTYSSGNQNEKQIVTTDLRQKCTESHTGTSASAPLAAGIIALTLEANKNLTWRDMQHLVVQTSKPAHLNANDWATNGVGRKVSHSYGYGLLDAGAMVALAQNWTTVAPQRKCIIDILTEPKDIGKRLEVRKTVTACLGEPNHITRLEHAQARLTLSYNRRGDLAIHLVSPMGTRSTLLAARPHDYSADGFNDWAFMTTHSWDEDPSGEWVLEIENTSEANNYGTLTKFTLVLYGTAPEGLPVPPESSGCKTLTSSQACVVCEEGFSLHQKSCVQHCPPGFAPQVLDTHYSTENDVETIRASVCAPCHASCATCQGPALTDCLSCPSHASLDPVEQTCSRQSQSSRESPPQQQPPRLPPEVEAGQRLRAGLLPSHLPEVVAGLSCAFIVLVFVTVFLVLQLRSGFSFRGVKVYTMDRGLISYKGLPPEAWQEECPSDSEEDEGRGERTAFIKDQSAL
Sequence,furin cleavage Z-score (7.5 min),furin cleavage Z-score (15 min),furin cleavage Z-score (30 min)
CAEVVTSTDVAGNASASA [HC2231],-0.548 (inactive),0.743 (inactive),-0.721 (inactive)
CAASSSASQLAGNASASA [HC1260],1.48,0.251 (inactive),0.48 (inactive)
CAVVFCSMSYAGNASASA [HC2027],1.89,0.607 (inactive),-0.194 (inactive)
CARVCRDLMDAGNASASA [FS-1800],4.33 (active),7.74 (active),7.6 (active)
CARSLRDLMEAGNASASA [FS-2308],0.906 (inactive),1.52,1.89
CARVSKDVEDAGNASASA [FS-1803],0.222 (inactive),-0.204 (inactive),-0.557 (inactive)
CAVVDCSMSYAGNASASA [HC2031],-1.66 (inactive),-0.65 (inactive),-0.452 (inactive)
CAGLSTLPGNAGNASASA [HC1049],0.578 (inactive),-0.00394 (inactive),0.293 (inactive)
CARQRRQVWKAGNASASA [FS-3043],2.63,5.18 (active),6.07 (active)
CARQRRTVGQAGNASASA [FS-2367],6.93 (active),8.06 (active),7.82 (active)
CARQARAVPQAGNASASA [FS-2224],3.01,5.06 (active),5.46 (active)
CARQARHYHQAGNASASA [FS-2582],0.232 (inactive),1.85,2.09
CARTMKSVNAAGNASASA [FS-2466],1.07,2.56,0.0466 (inactive)
CARQRKESETAGNASASA [FS-2172],-0.961 (inactive),-0.283 (inactive),-0.371 (inactive)
CARQRRCLPQAGNASASA [FS-2364],-0.0379 (inactive),0.942 (inactive),2.63
CARQARFSSQAGNASASA [FS-1915],-1.25 (inactive),-0.103 (inactive),0.0874 (inactive)
CARQRKSVNAAGNASASA [FS-2363],1.57,3.81 (active),4.35 (active)
CAIAYFSMVGAGNASASA [HC340],-0.888 (inactive),-0.599 (inactive),0.982 (inactive)
CAAELATRSFAGNASASA [HC1333],2.09,0.0816 (inactive),1.22
CAVVLTESTLAGNASASA [HC1327],0.79 (inactive),0.145 (inactive),0.957 (inactive)
CAFAQALPVWAGNASASA [HC1301],-1.52 (inactive),0.477 (inactive),-2.4 (inactive)
CAWRLLAPITAGNASASA [HC672],-1.21 (inactive),-0.661 (inactive),-0.636 (inactive)

Sequence,furin cleavage Z-score (7.5 min),furin cleavage Z-score (15 min),furin cleavage Z-score (30 min)
CARTKRTRRPAGNASASA [FS-2830],0.799 (inactive),1.15,0.99 (inactive)
CARSVRLGGPAGNASASA [FS-1795],0.0283 (inactive),0.734 (inactive),-1.33 (inactive)
CARTKRQIPHAGNASASA [FS-1870],7.68 (active),12 (active),8.92 (active)
CARTKRTPGPAGNASASA [FS-2527],5.68 (active),6.29 (active),6.29 (active)
CARTKRAQSPAGNASASA [FS-2824],6.65 (active),6.74 (active),5.31 (active)
CARTITTGSPAGNASASA [HC802],-0.428 (inactive),-0.048 (inactive),0.343 (inactive)
CARTKLKLTPAGNASASA [HC1636],-0.273 (inactive),-0.712 (inactive),0.0379 (inactive)
CAPLLREEVSAGNASASA [HC1230],0.0348 (inactive),-0.15 (inactive),-1.63 (inactive)
CATTPCSQSWAGNASASA [HC1902],-0.685 (inactive),-1.5 (inactive),-0.222 (inactive)
CATTGCSGSWAGNASASA [HC1876],-1.5 (inactive),-0.493 (inactive),0.42 (inactive)
CAQPSRQKRSAGNASASA [FS-480],11.2 (active),11.3 (active),7.7 (active)
CASPSGQKRSAGNASASA [FS-723],0.144 (inactive),0.828 (inactive),0.312 (inactive)
CAHFSRQKRSAGNASASA [FS-535],8.68 (active),10.7 (active),8.57 (active)
CAKDSRQKRSAGNASASA [FS-670],10.3 (active),10.5 (active),7.97 (active)
CAVVCCRMSYAGNASASA [HC110],0.397 (inactive),0.763 (inactive),0.409 (inactive)
CAVVCCSMSHAGNASASA [HC2095],-0.191 (inactive),0.171 (inactive),0.0466 (inactive)
CAARLVVLATAGNASASA [HC831],-1.24 (inactive),-1.13 (inactive),-0.8 (inactive)
CARHHRFPRAAGNASASA [FS-1063],12.2 (active),10.7 (active),8.91 (active)
CAMASRFPRAAGNASASA [FS-690],11.5 (active),11.7 (active),9.44 (active)
CARHHRGRGGAGNASASA [FS-2022],-0.128 (inactive),0.955 (inactive),-0.479 (inactive)
CAKSKKTPMGAGNASASA [HC1475],1.44,0.854 (inactive),-0.61 (inactive)
